From PubChem BioAssay (NCATS)
Records with an inconclusive call do not appear. Entries that show only a call come without a potency. Active and inactive are the calls of the source. The call rests on the fitted dose curve; in most records, active means well fitted cell-killing curve with a large enough effect; inconclusive means small, poorly fitted or top-dose-only effect, or effect the other way; inactive means no such curve, though single readings can be large or run the other way.

Test: Quantitative High-Throughput drug screen in 47 multiple myeloma cell lines against the NCATS MIPE library collection: OCIMY1_PLB cell viability assay (AID 1918979); further: nearly all actives have a fitted effect of over 35% in size
Conditions: OCI-MY1 myeloma viability, CellTiter-Glo ATP, 48 h; series mostly up to 45.8 µM
From the text: PI: Beverly A. Mock Ph.D.
Laboratory of Cancer Biology and Genetics,
Center for Cancer Research, National Cancer Institute,
National Institute of Health, Bethesda, Maryland
Drug resistance and disease progression are common in multiple myeloma (MM) patients, underscoring the need for new therapeutic combinations. […] We hypothesized that effective combinations would reduce MYC expression and enhance p16 activity. […] These preclinical data identify potentially useful drug combinations for evaluation in drug-resistant MM and reveal potential mechanisms of combined drug sensitivity.
Described herein is the primary MIPE qHTS used to cherrypick compounds. Validated compounds were then further tested for potential synergistic activiy.
[1] Peat TJ, Gaikwad SM, Dubois W, Gyabaah-Kessie N, Zhang S, Gorjifard S, Phyo Z, Andres M, Hughitt VK, Simpson RM, Miller MA, Girvin AT, Taylor A, Williams D, D'Antonio N, Zhang Y, Rajagopalan A, Flietner E, Wilson K, Zhang X, Shinn P, Klumpp-Thomas C, McKnight C, Itkin Z, Chen L, Kazandijian D, Zhang J, Michalowski AM, Simmons JK, Keats J, Thomas CJ, Mock BA. Drug combinations identified by high-throughput screening promote cell cycle transition and upregulate Smad pathways in myeloma. Cancer Lett. 2023 Aug 1;568:216284. doi: 10.1016/j.canlet.2023.216284. Epub 2023 Jun 24. PMID: 37356470; PMCID: PMC10408729.
SEQUENCE No. (e.g., 1, 2, 3, etc.); […] (e.g., Cells, Incubation, Reagent, etc.); VALUE and DESCRIPTION.
1; Cells; 5 uL; white, solid bottom 1536-well Greiner assay plate.
2; Compounds; 23 nL; Kalypsis pin tool (Wako USA) equipped with a 1536-well pin head to transfer to the assay plates.
3; Incubation; 48 hours; 37C incubation.
4; Reagent;5uL; CellTiter Glo (Promega).
5; Detector; 425V; Luminescence; Viewlux PerkinElmer.
NOTES (numbers refer to Sequence numbers above)
1. The cell-based screening methods employed in this study were like those previously published. Briefly, the corresponding myeloma cell lines were screened in 1,536-well plates with 500 cells, 5-uL per well for inhibition of cell viability (assessed by measuring ATP levels with CellTiterGlo).
2. NCATS MIPE 4.0 library of approved and investigational drugs were added using the Kalypsis pin tool. Wells treated with DMSO only for 100% viability and media only for 0% viability were used as controls.
3. The assay plates were covered and incubated for 48 hours in a 37C, 5% CO2 incubator with controlled humidity.
4. After 48 hours, CellTilter-GloTM luminescent substrate mix (Promega) reagent was added to the assay plate and plates we incubated for 5 min at room temperature.
5. Signal was measured as median relative luminescence units on a ViewLux (PerkinElmer) multiplate reader.
[1] Heske CM, Davis MI, Baumgart JT, Wilson K, Gormally MV, Chen L, Zhang X, Ceribelli M, Duveau DY, Guha R, Ferrer M, Arnaldez FI, Ji J, Tran HL, Zhang Y, Mendoza A, Helman LJ, Thomas CJ. Matrix Screen Identifies Synergistic Combination of PARP Inhibitors and Nicotinamide Phosphoribosyltransferase (NAMPT) Inhibitors in Ewing Sarcoma. Clin Cancer Res. 2017 Dec 1;23(23):7301-7311. doi: 10.1158/1078-0432.CCR-17-1121. Epub 2017 Sep 12. PMID: 28899971; PMCID: PMC6636827.
Potency means the concentration at half of the fitted maximal effect.

SMILES	Potency
Clc1ccc(C(c2ccccc2Cl)C(Cl)Cl)cc1 (stereo not given)	26.4 µM (active)
CN1CCC(=C2c3ccccc3CC(=O)c3sccc32)CC1	inactive
Nc1c2c(nc3ccccc13)CCCC2	inactive
NS(=O)(=O)c1cc2c(cc1Cl)NCNS2(=O)=O	inactive
CN(C)c1nc(N(C)C)nc(N(C)C)n1	inactive
CCOC(=O)C(C)(C)Oc1ccc(Cl)cc1	inactive
CC[N+](CC)(CC)CCOc1cccc(OCC[N+](CC)(CC)CC)c1OCC[N+](CC)(CC)CC	inactive
NC(=O)OCC(COC(N)=O)c1ccccc1	inactive
O=C(Nc1ccc([N+](=O)[O-])cc1Cl)c1cc(Cl)ccc1O	2.96 µM (active)
CC(C(=O)O)c1cccc(C(=O)c2ccccc2)c1 (stereo not given)	inactive
Clc1ccc2nsnc2c1NC1=NCCN1	inactive
Cc1cnc(C(=O)NCCc2ccc(S(=O)(=O)NC(=O)NC3CCCCC3)cc2)cn1	inactive
CN(CCOc1ccc(NS(C)(=O)=O)cc1)CCc1ccc(NS(C)(=O)=O)cc1	inactive
CC[C@@]1(O)C(=O)OCc2c1cc1n(c2=O)Cc2cc3c(CN(C)C)c(O)ccc3nc2-1	13.2 µM (active)
NC(=O)NO	0.662 µM (active)
CC#C[C@]1(O)CC[C@H]2[C@@H]3CCC4=CC(=O)CCC4=C3[C@@H](c3ccc(N(C)C)cc3)C[C@@]21C	3.72 µM (active)
O=C(c1ccc(F)cc1)C1CCN(CCn2c(=O)[nH]c3ccccc3c2=O)CC1	inactive
NCCCCCC(=O)O	inactive
CC(C)Cc1ccc(C(C)C(=O)O)cc1 (stereo not given)	inactive
COc1ccc(C2CNC(=O)C2)cc1OC1CCCC1 (stereo not given)	inactive

SMILES	Potency
CCOC(=O)Nc1ccc(NCc2ccc(F)cc2)nc1N	inactive
CCc1cccc2c3c([nH]c12)C(CC)(CC(=O)O)OCC3 (stereo not given)	inactive
NC(CO)C(=O)NNCc1ccc(O)c(O)c1O (stereo not given)	26.4 µM (active)
CN1CCN(C2=Nc3cc(Cl)ccc3Nc3ccccc32)CC1	inactive
CN(C)C(=N)N=C(N)N	inactive
NCCc1cnc[nH]1	inactive
CN(Cc1cnc2nc(N)nc(N)c2n1)c1ccc(C(=O)N[C@@H](CCC(=O)O)C(=O)O)cc1	4.18 µM (active)
CC1(C)O[C@H]2CC(=O)OC[C@]23[C@H]2CC[C@@]4(C)[C@H](c5ccoc5)OC(=O)[C@H]5O[C@]54[C@]2(C)C(=O)C[C@@H]13	inactive
CC(C)(C)C(=O)Oc1ccc(S(=O)(=O)Nc2ccccc2C(=O)NCC(=O)O)cc1	inactive
CN1C(C(=O)Nc2ccccn2)=C(O)c2ccccc2S1(=O)=O	inactive
CN1C2CCC1CC(OC(=O)C(CO)c1ccccc1)C2 (stereo not given)	inactive
Cc1ccccc1N1C(=O)c2cc(S(N)(=O)=O)c(Cl)cc2NC1C (stereo not given)	inactive
C[C@@H]1CC(=O)NN=C1c1ccc(NN=C(C#N)C#N)cc1	23.5 µM (active)
C[C@](N)(Cc1ccc(O)c(O)c1)C(=O)O	16.6 µM (active)
CC1COc2c(N3CCN(C)CC3)c(F)cc3c(=O)c(C(=O)O)cn1c23 (stereo not given)	inactive
CN1CCN(CCCN2c3ccccc3Sc3ccc(Cl)cc32)CC1	inactive
O=C1N(c2ccccc2)c2ccccc2C1(Cc1ccncc1)Cc1ccncc1	inactive
O=C(C1CCCCC1)N1CC(=O)N2CCc3ccccc3C2C1 (stereo not given)	inactive
COc1ccccc1OCCNCC(O)COc1cccc2[nH]c3ccccc3c12 (stereo not given)	inactive
CNCCCC12CCC(c3ccccc31)c1ccccc12	20.9 µM (active)
